Measured values reported in the supplement of paper PMC11732987, “Enantioselective OTUD7B fragment discovery through chemoproteomics screening and high-throughput optimisation” (Communications Chemistry, 2025).

Key:
Assay in all cases: log2 ratio of Biotin-Ahx-Ub-VS probe labelling (fragment/DMSO); higher = less target engagement (more negative = stronger competition), active = hit call of the paper (q ≤ 0.05, log2 ratio ≤ -1)
Settings in all cases: compound concentration: 200 uM; treatment time: 3 h
USP42 = target: T1, USP42 (UniProt Q9H9J4)
T1 sequence (whole entry): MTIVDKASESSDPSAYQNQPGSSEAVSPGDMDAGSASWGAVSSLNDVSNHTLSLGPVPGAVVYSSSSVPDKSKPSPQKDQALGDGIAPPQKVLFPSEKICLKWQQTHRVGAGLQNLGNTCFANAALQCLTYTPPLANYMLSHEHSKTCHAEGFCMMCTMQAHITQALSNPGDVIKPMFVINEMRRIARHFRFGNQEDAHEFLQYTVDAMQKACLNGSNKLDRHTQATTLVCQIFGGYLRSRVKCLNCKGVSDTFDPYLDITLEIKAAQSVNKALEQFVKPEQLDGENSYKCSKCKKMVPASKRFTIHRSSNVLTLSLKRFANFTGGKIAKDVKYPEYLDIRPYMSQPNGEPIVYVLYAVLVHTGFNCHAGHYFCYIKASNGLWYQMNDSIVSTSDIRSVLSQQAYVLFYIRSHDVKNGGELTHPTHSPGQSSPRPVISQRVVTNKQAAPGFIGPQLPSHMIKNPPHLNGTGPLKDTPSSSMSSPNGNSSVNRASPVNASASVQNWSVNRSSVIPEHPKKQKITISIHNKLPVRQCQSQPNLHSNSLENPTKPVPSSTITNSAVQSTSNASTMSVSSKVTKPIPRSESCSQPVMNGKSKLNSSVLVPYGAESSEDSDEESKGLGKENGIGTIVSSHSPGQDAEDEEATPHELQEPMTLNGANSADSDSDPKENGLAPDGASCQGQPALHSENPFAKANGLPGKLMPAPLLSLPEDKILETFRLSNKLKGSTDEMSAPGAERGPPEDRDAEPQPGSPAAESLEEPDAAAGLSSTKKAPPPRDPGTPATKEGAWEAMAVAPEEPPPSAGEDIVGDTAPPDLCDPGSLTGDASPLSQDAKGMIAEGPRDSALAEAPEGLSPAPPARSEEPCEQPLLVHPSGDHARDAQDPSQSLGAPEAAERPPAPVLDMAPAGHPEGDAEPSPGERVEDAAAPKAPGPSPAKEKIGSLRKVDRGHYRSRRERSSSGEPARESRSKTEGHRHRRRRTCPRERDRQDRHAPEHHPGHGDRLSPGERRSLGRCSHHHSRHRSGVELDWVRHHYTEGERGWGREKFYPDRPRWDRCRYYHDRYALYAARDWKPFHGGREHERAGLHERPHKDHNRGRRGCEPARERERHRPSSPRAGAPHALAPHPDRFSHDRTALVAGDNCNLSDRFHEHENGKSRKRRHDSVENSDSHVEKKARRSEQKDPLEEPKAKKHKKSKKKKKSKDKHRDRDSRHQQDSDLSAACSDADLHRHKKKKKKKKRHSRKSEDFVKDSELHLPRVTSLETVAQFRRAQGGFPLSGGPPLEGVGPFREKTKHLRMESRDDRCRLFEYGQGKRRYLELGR
How it was run: (§1)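 Labelling with Biotin-Ahx-Ub-VS (0.5 µM final, 1 h) followed a 3 h triplicate treatment of HEK293T lysate (495 µg per sample, Tris/CHAPS/IGEPAL buffer with protease inhibitors) with fragment at 200 µM or vehicle. Labelled DUBs were NeutrAvidin-enriched, digested with LysC and trypsin, and run by diaPASEF LC-MS/MS. The values, average log2 fragment/vehicle ratios by unpaired t-test, come from global-median-normalised Spectronaut label-free quantities. Proteins with ≥2 unique peptides were used.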

USP46 = USP46 (UniProt P62068)
Chain of USP46 (P62068 whole entry): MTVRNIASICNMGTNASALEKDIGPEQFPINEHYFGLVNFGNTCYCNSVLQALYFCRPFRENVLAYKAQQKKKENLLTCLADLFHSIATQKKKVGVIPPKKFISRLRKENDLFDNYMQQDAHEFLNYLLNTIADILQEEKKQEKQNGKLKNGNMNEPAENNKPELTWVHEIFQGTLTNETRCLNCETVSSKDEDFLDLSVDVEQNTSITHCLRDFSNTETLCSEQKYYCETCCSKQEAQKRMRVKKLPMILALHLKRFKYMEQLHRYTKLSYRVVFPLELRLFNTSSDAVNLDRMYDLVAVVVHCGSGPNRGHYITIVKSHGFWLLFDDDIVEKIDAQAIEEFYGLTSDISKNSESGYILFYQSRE
How it was run: as §1

USP47 = target: T2, USP47 (UniProt Q96K76)
T2 sequence (whole entry): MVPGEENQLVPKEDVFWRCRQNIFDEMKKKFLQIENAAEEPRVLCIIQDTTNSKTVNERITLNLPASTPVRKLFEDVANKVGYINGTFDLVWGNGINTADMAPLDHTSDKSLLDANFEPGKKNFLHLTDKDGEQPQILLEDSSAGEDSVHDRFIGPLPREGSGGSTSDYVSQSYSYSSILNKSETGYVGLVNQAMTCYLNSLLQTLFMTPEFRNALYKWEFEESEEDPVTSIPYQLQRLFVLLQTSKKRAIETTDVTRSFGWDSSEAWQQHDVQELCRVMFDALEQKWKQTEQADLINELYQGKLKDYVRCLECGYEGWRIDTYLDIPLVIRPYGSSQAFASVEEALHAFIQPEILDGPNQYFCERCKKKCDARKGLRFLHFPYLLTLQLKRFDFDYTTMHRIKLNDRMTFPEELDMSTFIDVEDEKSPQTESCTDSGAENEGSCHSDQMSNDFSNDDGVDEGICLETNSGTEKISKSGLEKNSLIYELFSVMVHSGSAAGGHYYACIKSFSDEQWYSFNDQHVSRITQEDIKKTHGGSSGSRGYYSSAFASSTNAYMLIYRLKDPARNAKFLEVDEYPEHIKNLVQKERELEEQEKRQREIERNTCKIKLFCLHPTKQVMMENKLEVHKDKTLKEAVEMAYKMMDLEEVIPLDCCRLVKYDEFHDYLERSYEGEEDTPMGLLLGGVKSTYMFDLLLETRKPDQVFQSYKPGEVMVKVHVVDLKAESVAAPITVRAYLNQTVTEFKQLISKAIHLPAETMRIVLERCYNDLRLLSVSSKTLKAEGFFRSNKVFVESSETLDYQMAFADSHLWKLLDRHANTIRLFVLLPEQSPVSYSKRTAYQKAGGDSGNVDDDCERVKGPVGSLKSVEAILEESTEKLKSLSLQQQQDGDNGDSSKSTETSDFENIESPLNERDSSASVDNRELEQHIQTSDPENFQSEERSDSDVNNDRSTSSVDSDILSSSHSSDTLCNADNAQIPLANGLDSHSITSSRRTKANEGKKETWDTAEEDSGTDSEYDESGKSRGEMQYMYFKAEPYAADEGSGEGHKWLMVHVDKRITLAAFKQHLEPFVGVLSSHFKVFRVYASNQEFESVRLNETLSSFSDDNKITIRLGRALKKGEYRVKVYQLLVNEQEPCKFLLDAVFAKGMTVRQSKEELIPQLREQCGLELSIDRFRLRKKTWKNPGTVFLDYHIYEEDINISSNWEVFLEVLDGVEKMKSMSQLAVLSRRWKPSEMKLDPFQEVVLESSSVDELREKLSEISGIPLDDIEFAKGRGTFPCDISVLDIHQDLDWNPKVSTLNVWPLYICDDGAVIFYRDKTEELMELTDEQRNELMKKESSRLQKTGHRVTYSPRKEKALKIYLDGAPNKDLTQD
How it was run: as §1

USP48 = target: T3, USP48 (UniProt Q86UV5)
T3 sequence (whole entry): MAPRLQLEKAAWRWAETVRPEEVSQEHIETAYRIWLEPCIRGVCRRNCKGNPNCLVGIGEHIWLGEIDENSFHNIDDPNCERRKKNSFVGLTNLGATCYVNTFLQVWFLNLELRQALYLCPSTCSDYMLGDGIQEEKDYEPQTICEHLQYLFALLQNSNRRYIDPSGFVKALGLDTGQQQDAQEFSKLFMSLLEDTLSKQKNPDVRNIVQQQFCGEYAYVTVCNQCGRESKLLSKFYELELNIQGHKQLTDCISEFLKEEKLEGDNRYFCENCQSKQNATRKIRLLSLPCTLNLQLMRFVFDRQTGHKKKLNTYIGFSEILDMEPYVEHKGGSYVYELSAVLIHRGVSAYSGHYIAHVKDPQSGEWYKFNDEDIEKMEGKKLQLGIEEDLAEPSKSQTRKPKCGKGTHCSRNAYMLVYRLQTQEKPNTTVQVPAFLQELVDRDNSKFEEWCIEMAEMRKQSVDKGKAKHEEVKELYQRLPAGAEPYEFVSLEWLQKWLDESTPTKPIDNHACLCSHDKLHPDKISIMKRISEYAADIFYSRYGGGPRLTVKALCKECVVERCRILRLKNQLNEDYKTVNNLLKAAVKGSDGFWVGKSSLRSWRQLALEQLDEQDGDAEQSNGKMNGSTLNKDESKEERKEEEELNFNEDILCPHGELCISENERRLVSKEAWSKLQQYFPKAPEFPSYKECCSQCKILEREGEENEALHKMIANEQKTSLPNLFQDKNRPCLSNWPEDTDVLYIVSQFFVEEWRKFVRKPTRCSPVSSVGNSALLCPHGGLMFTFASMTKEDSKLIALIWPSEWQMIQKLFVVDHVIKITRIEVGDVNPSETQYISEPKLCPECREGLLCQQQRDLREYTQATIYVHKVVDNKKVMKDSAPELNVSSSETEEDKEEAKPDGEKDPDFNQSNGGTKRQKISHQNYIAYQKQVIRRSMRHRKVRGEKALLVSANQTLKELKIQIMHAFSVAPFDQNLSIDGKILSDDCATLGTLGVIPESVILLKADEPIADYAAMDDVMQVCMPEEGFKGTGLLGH
How it was run: as §1

USP5 = target: T4, USP5 (UniProt P45974)
T4 sequence (whole entry): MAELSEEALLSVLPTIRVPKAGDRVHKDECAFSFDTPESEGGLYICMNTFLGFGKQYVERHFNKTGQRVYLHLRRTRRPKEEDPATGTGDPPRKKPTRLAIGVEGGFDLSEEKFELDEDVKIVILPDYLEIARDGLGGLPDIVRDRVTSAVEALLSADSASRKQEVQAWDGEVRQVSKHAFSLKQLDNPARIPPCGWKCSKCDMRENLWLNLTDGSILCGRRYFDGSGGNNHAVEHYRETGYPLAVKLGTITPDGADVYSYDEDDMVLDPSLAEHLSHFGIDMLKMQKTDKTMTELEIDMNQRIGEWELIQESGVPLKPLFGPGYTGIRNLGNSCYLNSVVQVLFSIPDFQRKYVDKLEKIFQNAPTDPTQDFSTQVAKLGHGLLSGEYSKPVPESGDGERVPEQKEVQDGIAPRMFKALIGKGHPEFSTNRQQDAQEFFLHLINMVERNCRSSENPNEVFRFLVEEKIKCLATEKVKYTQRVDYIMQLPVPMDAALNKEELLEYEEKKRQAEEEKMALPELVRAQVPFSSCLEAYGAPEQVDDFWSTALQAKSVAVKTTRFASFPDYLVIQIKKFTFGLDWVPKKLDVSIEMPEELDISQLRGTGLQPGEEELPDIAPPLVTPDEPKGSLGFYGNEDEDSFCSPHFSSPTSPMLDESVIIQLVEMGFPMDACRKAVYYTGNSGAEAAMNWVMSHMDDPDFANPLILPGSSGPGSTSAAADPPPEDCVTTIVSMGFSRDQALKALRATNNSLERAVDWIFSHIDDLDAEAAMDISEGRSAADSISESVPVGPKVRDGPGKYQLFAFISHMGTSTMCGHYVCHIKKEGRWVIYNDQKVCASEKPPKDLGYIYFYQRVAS
How it was run: as §1

USP54 = USP54 (UniProt Q70EL1)
Chain of USP54 (Q70EL1 whole entry): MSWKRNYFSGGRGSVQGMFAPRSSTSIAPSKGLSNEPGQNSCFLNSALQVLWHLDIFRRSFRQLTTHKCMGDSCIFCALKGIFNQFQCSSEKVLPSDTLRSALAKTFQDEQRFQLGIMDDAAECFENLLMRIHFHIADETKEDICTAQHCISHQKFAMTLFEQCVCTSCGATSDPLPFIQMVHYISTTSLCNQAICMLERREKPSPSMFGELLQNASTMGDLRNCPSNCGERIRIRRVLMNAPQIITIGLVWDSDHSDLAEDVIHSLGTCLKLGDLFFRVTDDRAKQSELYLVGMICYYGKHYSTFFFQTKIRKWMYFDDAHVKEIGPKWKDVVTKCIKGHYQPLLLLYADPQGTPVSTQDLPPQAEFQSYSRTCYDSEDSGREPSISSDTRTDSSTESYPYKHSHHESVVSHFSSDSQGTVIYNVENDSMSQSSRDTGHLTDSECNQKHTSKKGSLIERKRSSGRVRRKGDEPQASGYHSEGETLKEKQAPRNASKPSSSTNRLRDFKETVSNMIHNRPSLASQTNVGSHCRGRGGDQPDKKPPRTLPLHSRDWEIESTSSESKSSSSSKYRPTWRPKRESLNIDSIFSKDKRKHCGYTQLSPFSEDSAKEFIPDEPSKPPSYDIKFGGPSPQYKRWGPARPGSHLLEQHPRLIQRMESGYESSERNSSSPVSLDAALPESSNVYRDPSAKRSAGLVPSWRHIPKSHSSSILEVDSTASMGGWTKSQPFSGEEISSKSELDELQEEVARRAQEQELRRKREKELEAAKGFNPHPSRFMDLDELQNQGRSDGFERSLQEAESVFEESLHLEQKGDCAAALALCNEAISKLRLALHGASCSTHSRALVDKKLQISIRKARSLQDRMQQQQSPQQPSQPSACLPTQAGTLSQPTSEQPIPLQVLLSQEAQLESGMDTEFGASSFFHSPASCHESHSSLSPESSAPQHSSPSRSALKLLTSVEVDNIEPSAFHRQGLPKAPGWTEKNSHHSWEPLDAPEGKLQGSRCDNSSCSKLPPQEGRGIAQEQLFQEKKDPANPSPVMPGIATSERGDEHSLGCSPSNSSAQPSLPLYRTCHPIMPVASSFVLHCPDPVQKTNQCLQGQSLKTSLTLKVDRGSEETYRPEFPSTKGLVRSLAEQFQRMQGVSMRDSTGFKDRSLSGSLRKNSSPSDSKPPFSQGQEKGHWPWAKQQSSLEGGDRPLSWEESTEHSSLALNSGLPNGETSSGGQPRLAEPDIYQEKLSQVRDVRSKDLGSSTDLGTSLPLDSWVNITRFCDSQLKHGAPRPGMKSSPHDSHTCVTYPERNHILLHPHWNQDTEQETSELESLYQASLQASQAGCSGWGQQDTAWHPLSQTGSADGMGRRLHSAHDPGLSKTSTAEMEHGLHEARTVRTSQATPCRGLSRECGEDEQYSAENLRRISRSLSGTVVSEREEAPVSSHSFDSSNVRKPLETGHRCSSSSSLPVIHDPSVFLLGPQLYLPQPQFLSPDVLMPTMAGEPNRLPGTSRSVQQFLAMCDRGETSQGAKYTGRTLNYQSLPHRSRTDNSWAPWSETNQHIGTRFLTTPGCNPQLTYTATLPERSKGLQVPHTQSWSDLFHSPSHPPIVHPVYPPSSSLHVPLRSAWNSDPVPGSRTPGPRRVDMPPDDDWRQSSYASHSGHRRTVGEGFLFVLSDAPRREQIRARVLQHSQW
How it was run: as §1

USP7 = USP7 (UniProt Q93009)
Chain of USP7 (Q93009 whole entry, looked up): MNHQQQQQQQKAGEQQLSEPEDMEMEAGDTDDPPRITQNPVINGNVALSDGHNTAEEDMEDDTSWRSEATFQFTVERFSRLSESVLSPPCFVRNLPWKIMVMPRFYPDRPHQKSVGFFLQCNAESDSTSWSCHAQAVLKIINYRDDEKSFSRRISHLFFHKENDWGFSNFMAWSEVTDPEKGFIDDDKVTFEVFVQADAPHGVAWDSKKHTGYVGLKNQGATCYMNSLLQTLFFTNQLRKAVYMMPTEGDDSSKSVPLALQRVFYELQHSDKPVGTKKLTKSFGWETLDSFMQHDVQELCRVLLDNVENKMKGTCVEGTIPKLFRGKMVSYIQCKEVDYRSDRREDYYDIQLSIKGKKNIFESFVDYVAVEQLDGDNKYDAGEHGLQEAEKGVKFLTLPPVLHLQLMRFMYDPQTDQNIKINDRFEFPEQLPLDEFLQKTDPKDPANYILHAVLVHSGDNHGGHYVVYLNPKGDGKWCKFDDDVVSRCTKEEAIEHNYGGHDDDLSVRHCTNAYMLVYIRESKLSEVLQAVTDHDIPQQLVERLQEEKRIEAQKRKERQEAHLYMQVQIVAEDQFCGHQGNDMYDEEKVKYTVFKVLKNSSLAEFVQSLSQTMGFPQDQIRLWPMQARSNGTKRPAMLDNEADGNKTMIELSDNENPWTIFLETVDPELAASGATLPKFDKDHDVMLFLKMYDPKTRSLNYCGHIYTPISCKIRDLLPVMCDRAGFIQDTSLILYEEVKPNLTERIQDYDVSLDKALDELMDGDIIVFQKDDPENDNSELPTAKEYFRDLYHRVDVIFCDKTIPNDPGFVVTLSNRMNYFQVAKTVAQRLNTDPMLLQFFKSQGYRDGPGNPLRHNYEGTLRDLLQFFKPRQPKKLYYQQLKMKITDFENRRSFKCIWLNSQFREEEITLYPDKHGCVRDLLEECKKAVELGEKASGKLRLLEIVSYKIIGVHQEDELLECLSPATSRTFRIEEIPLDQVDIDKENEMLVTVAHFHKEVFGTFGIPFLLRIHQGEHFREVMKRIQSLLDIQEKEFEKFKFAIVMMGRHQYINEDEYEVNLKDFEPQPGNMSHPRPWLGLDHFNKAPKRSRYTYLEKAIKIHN
How it was run: as §1

USP8 = target: T5, USP8 (UniProt P40818)
T5 sequence (whole entry): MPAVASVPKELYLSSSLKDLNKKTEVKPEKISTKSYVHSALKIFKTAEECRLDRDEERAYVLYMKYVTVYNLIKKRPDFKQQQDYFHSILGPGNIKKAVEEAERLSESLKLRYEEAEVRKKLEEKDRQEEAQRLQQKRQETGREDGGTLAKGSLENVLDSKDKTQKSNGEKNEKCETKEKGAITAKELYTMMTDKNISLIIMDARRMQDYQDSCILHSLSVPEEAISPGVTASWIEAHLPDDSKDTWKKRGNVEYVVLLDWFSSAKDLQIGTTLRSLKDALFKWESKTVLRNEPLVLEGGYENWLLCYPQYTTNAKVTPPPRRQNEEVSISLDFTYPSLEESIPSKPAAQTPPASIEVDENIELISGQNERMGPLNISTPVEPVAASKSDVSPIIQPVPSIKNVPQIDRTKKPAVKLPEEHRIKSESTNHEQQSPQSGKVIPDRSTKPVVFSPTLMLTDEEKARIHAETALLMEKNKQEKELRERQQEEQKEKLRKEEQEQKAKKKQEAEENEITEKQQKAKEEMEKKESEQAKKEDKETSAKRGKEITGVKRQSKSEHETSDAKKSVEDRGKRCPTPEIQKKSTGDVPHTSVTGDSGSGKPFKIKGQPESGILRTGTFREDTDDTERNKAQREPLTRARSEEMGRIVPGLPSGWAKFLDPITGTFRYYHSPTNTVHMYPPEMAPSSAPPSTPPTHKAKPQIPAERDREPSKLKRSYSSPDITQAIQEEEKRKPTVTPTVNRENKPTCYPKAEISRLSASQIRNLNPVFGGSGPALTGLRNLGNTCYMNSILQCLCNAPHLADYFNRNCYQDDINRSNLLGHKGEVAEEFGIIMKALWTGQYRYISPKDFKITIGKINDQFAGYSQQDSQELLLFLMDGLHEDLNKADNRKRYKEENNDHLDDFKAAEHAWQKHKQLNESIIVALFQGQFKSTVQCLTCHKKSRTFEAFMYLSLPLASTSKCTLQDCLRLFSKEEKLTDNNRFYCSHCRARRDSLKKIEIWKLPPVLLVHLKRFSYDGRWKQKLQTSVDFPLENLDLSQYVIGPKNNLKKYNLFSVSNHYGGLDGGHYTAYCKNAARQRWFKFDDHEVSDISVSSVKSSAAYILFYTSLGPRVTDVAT
How it was run: as §1

USP9X = USP9X (UniProt Q93008)
How it was run: as §1

UniProt O00487 = target: UniProt O00487
Chain of UniProt O00487 (O00487 whole entry): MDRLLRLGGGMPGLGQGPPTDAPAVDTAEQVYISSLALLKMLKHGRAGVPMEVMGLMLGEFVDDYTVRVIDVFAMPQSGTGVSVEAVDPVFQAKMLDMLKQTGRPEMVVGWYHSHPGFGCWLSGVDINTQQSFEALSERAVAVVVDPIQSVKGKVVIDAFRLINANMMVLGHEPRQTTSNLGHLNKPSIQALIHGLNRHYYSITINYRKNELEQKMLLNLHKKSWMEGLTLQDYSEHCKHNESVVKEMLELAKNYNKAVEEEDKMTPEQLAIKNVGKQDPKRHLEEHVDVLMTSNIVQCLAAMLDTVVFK
How it was run: as §1

Measured: log2 ratio of Biotin-Ahx-Ub-VS probe labelling

CN(CCC(O)c1ccc(Br)cc1)C(=O)CCl (stereo not given)
inactive: USP42 0.556 | USP46 -0.218 | USP47 -0.526 | USP48 -0.691 | USP5 -0.00644 | USP54 0.00894 | USP7 -0.612 | USP8 -0.072 | USP9X -0.275 | UniProt O00487 -0.00696
